Reference: PubChem BioAssay (EPA / NIEHS)
Calls of active or inactive are those of the source. How the source made its calls: active means hit-call score of the fitted dose curve at least 0.9, where 1 is the maximum; inactive means score below 0.9.

Columns and labels:
Details in all cases: mRNA level, 48 h; actives raise or lower the signal
[1] = read-out: Cytochrome P450 3A4 (Homo sapiens) (UniProt P08684); experiment: LTEA_HepaRG_CYP3A4: Life Technologies and Expression Analysis (LTEA) Assay for CYP3A4 using HepaRG (AID 2283487)
In short: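 In a human hepatic line (HepaRG), duplicate wells were treated 48 h with up to 100 uM chemical in half-log dilutions. Endpoint: CYP3A4 mRNA induction or loss relative to 0.5% DMSO vehicle, by qRT-PCR.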

[2] = read-out: DNA damage-inducible transcript 3 (DDIT3), DDIT3 (gene 1649); experiment: LTEA_HepaRG_DDIT3: Life Technologies and Expression Analysis (LTEA) Assay for DNA damage-inducible transcript 3 (DDIT3) using HepaRG (AID 2283488)
In short: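 qRT-PCR readout (Fluidigm TaqMan), housekeeping-normalized to ACTB, GAPDH, POLR2A. HepaRG cells, 48 h exposure, 8-point half-log series from 100 uM in 0.5% DMSO, duplicates. Gain or loss of signal fitted against DMSO baseline.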

[3] = read-out: Pro-epidermal growth factor (Homo sapiens) (UniProt P01133); experiment: LTEA_HepaRG_EGF: Life Technologies and Expression Analysis (LTEA) Assay for Epidermal growth factor (EGF) using HepaRG (AID 2283489)
In short: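 EGF expression changes in human HepaRG cells are scored by bidirectional fitting relative to 0.5% DMSO controls. Chemicals are tested at eight half-log concentrations up to 100 uM for 48 h in serum-free induction medium.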

[4] = read-out: Early growth response protein 1 (EGR1) transcription factor, EGR1 (gene 1958); experiment: LTEA_HepaRG_EGR1: Life Technologies and Expression Analysis (LTEA) Assay for Early growth response protein 1 (EGR1) transcription factor using HepaRG (AID 2283490)
In short: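 EGR1 expression change in human HepaRG after 48 h chemical exposure, assessed by housekeeping-normalized qRT-PCR; concentration-response up to 100 uM, fitted in both directions against DMSO controls.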

[5] = read-out: Ezrin (EZR), EZR (gene 7430); experiment: LTEA_HepaRG_EZR: Life Technologies and Expression Analysis (LTEA) Assay for Ezrin (EZR) using HepaRG (AID 2283491)
In short: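 Gain or loss of EZR mRNA is scored relative to 0.5% DMSO in human HepaRG cultures treated 48 h with test chemicals in duplicate, eight half-log concentrations from 100 uM.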

CYP3A5 (gene 1577) = experiment: LTEA_HepaRG_CYP3A5: Life Technologies and Expression Analysis (LTEA) Assay for CYP3A5 using HepaRG (AID 2283493)
In short: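 qRT-PCR read-out: CYP3A5 transcript in HepaRG lysates, housekeeping-normalized (ACTB/GAPDH/POLR2A), fitted bidirectionally against 0.5% DMSO baseline. Exposure 48 h, eight half-log concentrations up to 100 uM, duplicates.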

[6] = read-out: Fatty Acid-Binding Protein 1 (FABP1), FABP1 (gene 2168); experiment: LTEA_HepaRG_FABP1: Life Technologies and Expression Analysis (LTEA) Assay for Fatty Acid-Binding Protein 1 (FABP1) using HepaRG (AID 2283494)
In short: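 Values reflect bidirectional concentration-response fitting of FABP1 mRNA change against 0.5% DMSO controls. Human HepaRG cultures received eight half-log doses (top 100 uM) for 48 h; expression quantified by TaqMan qRT-PCR with housekeeping-gene normalization.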

[7] = read-out: Cytochrome P450 4A22 (Homo sapiens) (UniProt Q5TCH4); experiment: LTEA_HepaRG_CYP4A22: Life Technologies and Expression Analysis (LTEA) Assay for Cytochrome P450 4A22 (CYP4A22) using HepaRG (AID 2283495)
In short: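 Cryopreserved HepaRG cells, plated and cultured 48 h, then switched to serum-free induction medium and treated 48 h (duplicates, up to 100 uM, half-log steps, 0.5% DMSO). Expression change of CYP4A22 was fitted bidirectionally against vehicle.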

[8] = read-out: Cytochrome P450 7A1 (Homo sapiens) (UniProt P22680); experiment: LTEA_HepaRG_CYP7A1: Life Technologies and Expression Analysis (LTEA) Assay for Cytochrome P450 7A1 (CYP7A1) using HepaRG (AID 2283496)
In short: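 Using 0.5% DMSO as vehicle and baseline, chemicals were tested in duplicate over an 8-point range from 100 uM on HepaRG cells for 48 h; qRT-PCR signals were normalised to ACTB, GAPDH and POLR2A.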

[9] = read-out: Glutathione S-Transferase (GSTA2), GSTA2 (gene 2939); experiment: LTEA_HepaRG_GSTA2: Life Technologies and Expression Analysis (LTEA) Assay for Glutathione S-Transferase (GSTA2) using HepaRG (AID 2283497)
In short: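 Oxidative-stress marker GSTA2 is quantified by TaqMan qRT-PCR in HepaRG cultures treated 48 h across an eight-point range to 100 uM. Expression is normalized to endogenous controls and compared with 0.5% DMSO vehicle.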

[10] = read-out: Glutamate-cysteine ligase catalytic (GCLC), GCLC (gene 2729); experiment: LTEA_HepaRG_GCLC: Life Technologies and Expression Analysis (LTEA) Assay for Glutamate-cysteine ligase catalytic (GCLC) using HepaRG (AID 2283498)
In short: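 Oxidative-stress marker GCLC is measured as mRNA change in human HepaRG liver cells after 48 h chemical treatment in 0.5% DMSO, eight concentrations from 100 uM. Activity is fitted bidirectionally against vehicle.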

[11] = read-out: growth arrest and DNA damage 45 (GADD45G), GADD45G (gene 10912); experiment: LTEA_HepaRG_GADD45G: Life Technologies and Expression Analysis (LTEA) Assay for growth arrest and DNA damage 45 (GADD45G) using HepaRG (AID 2283499)
In short: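 Human hepatic HepaRG line treated 48 h with chemicals (eight concentrations, half-log steps from 100 uM); transcript induction or repression of GADD45G scored by qRT-PCR versus DMSO vehicle.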

[12] = read-out: Glutamate-cysteine ligase regulatory (GCLM), GCLM (gene 2730); experiment: LTEA_HepaRG_GCLM: Life Technologies and Expression Analysis (LTEA) Assay for Glutamate-cysteine ligase regulatory (GCLM) using HepaRG (AID 2283500)
In short: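 HepaRG, 48 h dosing, 100 uM top, half-log x8, 0.5% DMSO vehicle. Readout: GCLM mRNA by TaqMan qRT-PCR, housekeeping-normalized (ACTB/GAPDH/POLR2A). Curves fit bidirectionally vs DMSO baseline.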

[13] = read-out: Glutathione S-transferase M3 (GSTM3), GSTM3 (gene 2947); experiment: LTEA_HepaRG_GSTM3: Life Technologies and Expression Analysis (LTEA) Assay for Glutathione S-transferase M3 (GSTM3) using HepaRG (AID 2283501)
In short: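 Changes in GSTM3 expression, an oxidative-stress marker, were scored by bidirectional curve fitting against 0.5% DMSO vehicle. Human HepaRG cultures received chemicals for 48 h in duplicate, highest concentration 100 uM with half-log dilutions.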

[14] = read-out: Heat shock 70 kDa protein 1 (HSPA1A), gene 3303; experiment: LTEA_HepaRG_HSPA1A: Life Technologies and Expression Analysis (LTEA) Assay for Heat shock 70 kDa protein 1 (HSPA1A) using HepaRG (AID 2283502)
In short: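 HepaRG, 48 h exposure, 8-pt half-log CRC from 100 uM in 0.5% DMSO, duplicates. Readout: TaqMan qRT-PCR of HSPA1A mRNA, housekeeping-normalized (ACTB/GAPDH/POLR2A). Bidirectional fit vs 0.5% DMSO baseline.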

[15] = read-out: Hypoxia-inducible factor 1-alpha (Homo sapiens) (UniProt Q16665); experiment: LTEA_HepaRG_HIF1A: Life Technologies and Expression Analysis (LTEA) Assay for Hypoxia-inducible factor 1 (HIF1A) Trancription factor using HepaRG (AID 2283503)
In short: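 Gain- or loss-of-signal HIF1A mRNA changes are fitted against a DMSO baseline. HepaRG cultures receive eight concentrations, highest 100 uM, for 48 h in serum-free induction medium with 0.5% DMSO.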

[16] = read-out: 3-Hydroxy-3-Methylglutaryl-CoA Synthase 2 (HMGCS2), HMGCS2 (gene 3158); experiment: LTEA_HepaRG_HMGCS2: Life Technologies and Expression Analysis (LTEA) Assay for 3-Hydroxy-3-Methylglutaryl-CoA Synthase 2 (HMGCS2) using HepaRG (AID 2283504)
In short: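 Expression of HMGCS2 in human HepaRG liver cells is measured by qRT-PCR 48 h after dosing (highest 100 uM, half-log series, 0.5% DMSO). Values come from bidirectional concentration-response fitting with DMSO as baseline.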

HGF (gene 3082) = experiment: LTEA_HepaRG_HGF: Life Technologies and Expression Analysis (LTEA) Assay for Hepatocyte Growth Facto (HGF) using HepaRG (AID 2283505)
In short: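 Gain or loss of HGF mRNA in human HepaRG liver cells after 48 h chemical exposure; eight concentrations up to 100 uM with 0.5% DMSO vehicle, quantified by TaqMan qRT-PCR.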

[17] = read-out: Insulin Like Growth Factor 1 (IGF1), IGF1 (gene 3479); experiment: LTEA_HepaRG_IGF1: Life Technologies and Expression Analysis (LTEA) Assay for Insulin Like Growth Factor 1 (IGF1) using HepaRG (AID 2283506)
In short: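 qRT-PCR readout of IGF1 mRNA, normalized to three housekeeping genes, after 48 h chemical exposure of HepaRG cells. Concentrations: 8-point half-log series, top 100 uM, 0.5% DMSO vehicle. Gain or loss fitted against DMSO baseline.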

Measured: AC50

Sequence of Cytochrome P450 3A4 (Homo sapiens) (P08684 whole entry, looked up): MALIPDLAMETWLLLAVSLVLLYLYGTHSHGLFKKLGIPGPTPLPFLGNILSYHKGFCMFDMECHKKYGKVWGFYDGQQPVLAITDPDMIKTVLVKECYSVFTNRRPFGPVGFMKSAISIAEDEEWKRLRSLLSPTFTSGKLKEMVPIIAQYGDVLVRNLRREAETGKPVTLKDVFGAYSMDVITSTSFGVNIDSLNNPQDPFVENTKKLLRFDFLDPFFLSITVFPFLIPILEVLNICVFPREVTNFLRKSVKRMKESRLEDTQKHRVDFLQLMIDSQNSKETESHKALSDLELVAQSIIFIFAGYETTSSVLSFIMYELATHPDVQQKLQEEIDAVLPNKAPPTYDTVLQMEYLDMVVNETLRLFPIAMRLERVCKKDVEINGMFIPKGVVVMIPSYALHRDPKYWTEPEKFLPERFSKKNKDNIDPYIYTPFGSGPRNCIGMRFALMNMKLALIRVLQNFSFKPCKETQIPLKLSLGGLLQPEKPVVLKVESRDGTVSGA
Sequence of Hypoxia-inducible factor 1-alpha (Homo sapiens) (Q16665 whole entry, looked up): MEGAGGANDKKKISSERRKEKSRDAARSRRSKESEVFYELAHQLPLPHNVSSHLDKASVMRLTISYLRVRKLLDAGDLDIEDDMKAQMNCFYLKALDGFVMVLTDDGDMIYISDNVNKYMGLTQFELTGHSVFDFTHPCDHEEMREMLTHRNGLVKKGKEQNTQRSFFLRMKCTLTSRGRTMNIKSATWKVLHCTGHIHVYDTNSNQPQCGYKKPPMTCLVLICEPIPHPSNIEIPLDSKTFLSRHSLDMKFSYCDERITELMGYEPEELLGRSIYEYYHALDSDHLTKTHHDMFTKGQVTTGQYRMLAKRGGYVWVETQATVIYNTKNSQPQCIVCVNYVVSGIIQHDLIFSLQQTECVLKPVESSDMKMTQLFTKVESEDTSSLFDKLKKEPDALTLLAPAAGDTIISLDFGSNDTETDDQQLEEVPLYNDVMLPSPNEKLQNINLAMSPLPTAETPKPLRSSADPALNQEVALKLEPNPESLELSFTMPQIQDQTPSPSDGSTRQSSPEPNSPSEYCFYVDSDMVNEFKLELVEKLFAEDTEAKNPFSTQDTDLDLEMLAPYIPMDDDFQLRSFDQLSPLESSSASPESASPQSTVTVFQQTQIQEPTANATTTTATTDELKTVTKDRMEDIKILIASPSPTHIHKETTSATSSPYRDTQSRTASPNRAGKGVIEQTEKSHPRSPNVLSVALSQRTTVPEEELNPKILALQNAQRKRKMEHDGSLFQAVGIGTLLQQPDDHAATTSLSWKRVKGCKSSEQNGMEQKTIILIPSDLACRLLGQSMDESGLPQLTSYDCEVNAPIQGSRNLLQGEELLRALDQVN

CCCCN(CC)c1c([N+](=O)[O-])cc(C(F)(F)F)cc1[N+](=O)[O-]
active: [1] 23.2 µM
inactive: all other assays above

CSc1nc(NC(C)C)nc(NC(C)C)n1
active: [1] 1.46 µM | [6] 44.1 µM | [7] 24.3 µM | [8] 50 µM | [9] 81.6 µM | [11] 64.7 µM | [16] 50 µM | [17] 20.7 µM
not listed: [4]
inactive: all other assays above

Cc1ccn2nc(S(=O)(=O)Nc3c(F)cccc3F)nc2n1
active: [1] 40.5 µM
not listed: [4]
inactive: all other assays above

CC[C@H](C)[C@H]1O[C@]2(C=C[C@@H]1C)C[C@@H]1C[C@@H](C/C=C(\C)[C@@H](O[C@H]3C[C@H](OC)[C@@H](O[C@H]4C[C@H](OC)[C@@H](NC)[C@H](C)O4)[C@H](C)O3)[C@@H](C)/C=C/C=C3\CO[C@@H]4[C@H](O)C(C)=C[C@@H](C(=O)O1)[C@]34O)O2
inactive: [8] | [12] | [13] | HGF (gene 3082)
active: [1] 23.1 µM | [2] 13.1 µM | [3] 81.5 µM | [5] 79.5 µM | CYP3A5 (gene 1577) 22.7 µM | [6] 14.6 µM | [7] 7.23 µM | [9] 23.3 µM | [10] 50 µM | [11] 2.78 µM | [14] 20.4 µM | [15] 74.3 µM | [16] 12.5 µM | [17] 27.7 µM
